# Screens: PubChem BioAssay, Broad Institute
# PD-1 reversal – activators reversing PD-1 mediated T-cell inhibition | primary human CD4 T cells, PD-L1 beads, CellTiter-Glo 96 h | activation, % (concentration not given with the values) | 29,000 tested, under 10 active | AID 2316; call rule not given here;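 also: 0% = median vehicle wells and 100% = positive control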
# STK33 kin inh – human STK33 kinase inhibition. inhibition, % at 12.5 µM. 0.44% of 27,000 active. ADP-Glo luminescence, MBP substrate; in the data active = inhibition above about 20%
# NOMO-1 viab – STK33 inhibitor candidate reducing NOMO-1 cell viability; NOMO-1 AML viability, CellTiter-Glo luminescence, 72 h; inhibition, % (test concentration not listed); 7.5% of 37,000 active; AID 2330; in the data active = inhibition above about 80%
# The depositor's hits bear a star; x = no result shown. Many of the other results were omitted from the sample, so hits are more common in it than they were.
SMILES,PD-1 reversal,STK33 kin inh,NOMO-1 viab
COC(=O)c1ccc(Cl)c(NC(=O)CSc2nc3c(c(C(F)(F)F)n2)CCCC3)c1,1,0,-9
C[C@H](CO)N1C[C@H](C)[C@H](CN(C)Cc2ccc(C(=O)Nc3ccccc3N)cc2)Oc2ccc(NS(=O)(=O)c3cccs3)cc2C1=O,-2,x,109*
COc1ccccc1NC(=O)Cn1nc([N+](=O)[O-])c(Br)c1C,x,6,14
C[C@@H]1CN([C@@H](C)CO)C(=O)c2cccc(NC(=O)NC3CCCCC3)c2O[C@@H]1CN(C)C(=O)Nc1ccc(C(F)(F)F)cc1,-5,x,94*
COc1ccc(-c2nc3cc(C(C)C)ccc3o2)cc1NC(=O)COc1ccc(C)cc1,0,-3,19
CC(C)(C)[C@H]1COC(CC2=N[C@@H](C(C)(C)C)CO2)=N1,0,x,6
CCC(C)/C=C(C)/C=C/C1=CC2=C(Cl)C(=O)C(C)(OC(C)=O)C(=O)C2=CN1CCCC(=O)O (stereo not drawn),0,-1,101*
COc1ccc(C2CC(=O)c3ccc(OC)cc3O2)cc1 (stereo not drawn),x,5,-7
N#Cc1cc(C#N)c(SCC(=O)NC2CCCCC2)nc1N,0,x,5
C[C@@H]1CN([C@@H](C)CO)C(=O)Cc2cc(NC(=O)Cc3ccccc3)ccc2O[C@@H]1CN(C)Cc1ccc(C(=O)Nc2ccccc2N)cc1,-2,x,96*
Brc1ccccc1-c1nc2ccccc2c2nc3ccccc3n12,-1,x,50
CC(C)(C)c1ccc(S(=O)(=O)CCSc2nc3ccccc3o2)cc1,x,-1,18
CC1(C)CC[C@]2(C(=O)O[C@@H]3O[C@H](CO)[C@@H](O)[C@H](O)[C@H]3O)CC[C@]3(C)C(=CCC4[C@@]5(C)C[C@@H](O)[C@H](O)[C@](C)(CO)C5CC[C@]43C)C2[C@@H]1O (stereo partly drawn),-1,2,120*
N#Cc1c(/N=C/c2ccccc2)sc2c1CCCC2,-1,x,4
O=C(/C=C/c1ccccc1)Oc1ccc2ccccc2c1,0,x,23
